Compounds without any hit were thinned out: in the full panel of roughly 83,000, 20% have a hit.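 Each cell line was grown in a 96-well plate and treated with one concentration of compound for 48 hours. Values below 10 were considered active.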 Unmarked numbers belong to inactive results. Activity calls are given as the source filed them.
Assays:
Assay in all cases: NCI-60 one-dose screen, 48 h (100 = growth as untreated, 0 = no growth, -100 = all killed)
Conditions in all cases: 10 µM
EKVX NSCLC = system: EKVX NSCLC
SN12C renal = system: SN12C renal
UO-31 renal = system: UO-31 renal
TK-10 renal = system: TK-10 renal
ACHN renal = system: ACHN renal
CAKI-1 renal = system: CAKI-1 renal
A498 renal = system: A498 renal
MOLT-4 leukemia = system: MOLT-4 leukemia
RPMI-8226 leukemia = system: RPMI-8226 leukemia
OVCAR-8 ovarian = system: OVCAR-8 ovarian
OVCAR-5 ovarian = system: OVCAR-5 ovarian
OVCAR-4 ovarian = system: OVCAR-4 ovarian
SK-OV-3 ovarian = system: SK-OV-3 ovarian
IGROV1 ovarian = system: IGROV1 ovarian
OVCAR-3 ovarian = system: OVCAR-3 ovarian
HS 578T breast = system: HS 578T breast
NCI/ADR-RES ovarian = system: NCI/ADR-RES ovarian
CCRF-CEM leukemia = system: CCRF-CEM leukemia
SR leukemia = system: SR leukemia

SMILES | growth (EKVX NSCLC) | growth (SN12C renal) | growth (UO-31 renal) | growth (TK-10 renal) | growth (ACHN renal) | growth (CAKI-1 renal) | growth (A498 renal) | growth (MOLT-4 leukemia) | growth (RPMI-8226 leukemia) | growth (OVCAR-8 ovarian) | growth (OVCAR-5 ovarian) | growth (OVCAR-4 ovarian) | growth (SK-OV-3 ovarian) [%] | growth (IGROV1 ovarian) | growth (OVCAR-3 ovarian) | growth (HS 578T breast) | growth (NCI/ADR-RES ovarian) | growth (CCRF-CEM leukemia) [%] | growth (SR leukemia)
CCCCCCCCCCCCCCCCCCCC(=O)NCCc1c[nH]c2ccc(O)cc12 | 101% | 84.9% | 71.9% | 118% | 98.8% | 105% | 118% | 71.2% | 28.2% | 102% | 111% | 98% | 137 | 93.6% | 87.4% | 112% | 96.2% |  | 
Nc1nc(Nc2ccccc2)nn1Cc1c(Cl)cccc1Cl | 20.2% | 44.5% | 11.8% | 53.8% | 13.9% | 27.9% | -3.12% (active) | 18.6% | 27.1% |  | 46.6% | 39.7% | 51.3 | 11.2% | 54.6% | 29.3% | 10.6% | 26.5 | 25%
COc1ccc(C(=O)/C=C/c2cc(C(F)(F)F)cc(C(F)(F)F)c2)cc1S(N)(=O)=O | -93% (active) | -59.3% (active) | -100% (active) | -89.8% (active) | -96.2% (active) | -83% (active) | 2.73% (active) | 2.98% (active) | 3.03% (active) | -29.8% (active) | -93.6% (active) | -80% (active) | 20 | -69% (active) | -88.6% (active) |  | -34% (active) | 10.7 | 5.52% (active)
O=C(Nc1ccc(Cl)c(C(F)(F)F)c1)c1cncc(C#Cc2cnc3ccc(N4CCOCC4)nn23)c1 | 19.2% | 6.18% (active) | -33.6% (active) | 23.8% | -35% (active) | 9.84% (active) | -19.3% (active) |  |  | 3.66% (active) | 19.4% | 13.6% | 10.7 | -14.1% (active) | 13.6% | -25.3% (active) | -5.95% (active) | 37.5 | 2.44% (active)

Reference: PubChem BioAssay (NCI)
